High-throughput results from PubChem.
VHR inh abs = DUSP3 (human) phosphatase inhibition | inhibition, % at 13.3 µM | hit rate 0.52% among 290,000 | P51452 | recombinant VHR phosphatase, pNPP absorbance; in the data active = inhibition above about 50%
Target sequence (P51452 whole entry, looked up): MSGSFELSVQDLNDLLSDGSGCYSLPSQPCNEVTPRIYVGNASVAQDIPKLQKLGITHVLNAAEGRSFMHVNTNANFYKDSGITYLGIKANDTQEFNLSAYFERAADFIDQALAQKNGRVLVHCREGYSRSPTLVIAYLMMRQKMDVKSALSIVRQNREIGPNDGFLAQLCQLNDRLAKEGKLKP
3CLpro inhibitor = SARS-CoV 3CLpro protease inhibition. recombinant SARS-CoV 3CLpro, quenched FRET peptide cleavage. inhibition, % at 6 µM. hit rate 0.14% among 290,000; in the data active = inhibition above about 12%
TcdB inh = blocks C. difficile toxin B glycohydrolase activity; P18177; TcdB glycohydrolase enzymatic assay, plate reader; inhibition, % at 9.99 µM; hit rate 0.24% among 350,000; in the data active = inhibition above about 10%
PriA SSB inh = blocks PriA binding to SSB C-terminal tail; AlphaScreen SSBct-PriA binding, biotinylated peptide; inhibition, % at 33 µM; hit rate 0.6% among 430,000; AID 1272365; in the data active = inhibition mostly above about 37%, no sharp cut-off; inactive = mostly below about 20%;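 also: plate controls were negative control peptide for no effect and reference peptide for full effect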
CCHF vOTU inh-1 = CCHFV vOTU protease inhibition | Pep-AMC fluorescence | inhibition, % at 11.5 µM | hit rate 0.55% among 370,000 | AID 651958; also: 0% = vehicle wells with enzyme and 100% = no enzyme wells
BH1578 lux ind = quorum light induction in luxS cqsA deficient V. cholerae; V. cholerae BH1578 lux reporter, luminescence, 6 h; activation, % at 18.7 µM; hit rate 0.16% among 350,000; AID 588436; in the data active = activation mostly above about 9.7%, no sharp cut-off
CCHF vOTU inh-2 = confirmation of CCHF virus vOTU protease inhibitors; shares compounds with CCHF vOTU inh-1; Recombinant CCHFV vOTU, Pep-AMC fluorescence; inhibition, % at 11.5 µM; hit rate 17% among 1,900
An asterisk follows results filed as active. This is a sample that favours compounds with a hit; in the whole collection about 1.3% have one here. Rule as the data show it, unless noted: active = inhibition above about 30%; inactive = the rest.

For CC1CCCC(NC(=O)COC(=O)c2ccc([N+](=O)[O-])s2)C1C (stereo unspecified) the results were TcdB inh 2, PriA SSB inh 1, CCHF vOTU inh-1 66*, BH1578 lux ind -3 and CCHF vOTU inh-2 61*.
Screening Cc1ccc(S(=O)(=O)N2[C@@H](c3ccc(Cl)cc3)C(C(=O)O)=CC[C@H]2c2ccc(Cl)c(Cl)c2)cc1 returned TcdB inh 0, PriA SSB inh 2, CCHF vOTU inh-1 33*, BH1578 lux ind -1 and CCHF vOTU inh-2 13.
For COc1cc(Cc2nccc3cc(OC)c(OC)cc23)c(S(=O)(=O)O)cc1OC the results were VHR inh abs 10, 3CLpro inhibitor -1, TcdB inh -3, PriA SSB inh -8, CCHF vOTU inh-1 71*, BH1578 lux ind inactive and CCHF vOTU inh-2 -13.
Screening O=C(CN1CCC(n2nnc3cc(F)ccc32)CC1)NC1CC1 returned VHR inh abs 5, 3CLpro inhibitor 3, PriA SSB inh 14, CCHF vOTU inh-1 -1 and BH1578 lux ind -3.
O=C(N/N=C/c1cccs1)c1cccc(NC(=O)c2ccc(Cl)cc2)c1 was read as VHR inh abs 0, 3CLpro inhibitor -1, TcdB inh 1, CCHF vOTU inh-1 46* and CCHF vOTU inh-2 5.
`CCOC(=O)c1sc2nc(N3CCOCC3)c3c(c2c1N)CCC3` gave VHR inh abs 15, 3CLpro inhibitor 3, PriA SSB inh -3, CCHF vOTU inh-1 -158 and BH1578 lux ind 0.
CCCCc1c(-c2ccccc2OC)ncn1CCc1ccccc1Cl was read as TcdB inh 2, CCHF vOTU inh-1 31* and CCHF vOTU inh-2 9.
For CC(C)(C=O)C1=CC(=O)c2ccccc2C1=O the results were VHR inh abs 47, 3CLpro inhibitor -3, TcdB inh -3, PriA SSB inh 17, CCHF vOTU inh-1 79*, BH1578 lux ind 0 and CCHF vOTU inh-2 -27.
For O=C(NCC1CCN(c2nc3ccccc3s2)CC1)Nc1ccccc1F the results were PriA SSB inh 0.
`NS(=O)(=O)c1ccc(CCNC(=O)C(=O)NC2CCCCCC2)cc1` gave PriA SSB inh -9.
Oc1ccc(NCc2cccs2)cc1 was read as VHR inh abs -4, 3CLpro inhibitor 0, TcdB inh 1, PriA SSB inh 14, CCHF vOTU inh-1 88*, BH1578 lux ind inactive and CCHF vOTU inh-2 -5.
For O=C(O)c1ccccc1NS(=O)(=O)c1ccc(N/N=C/c2ccc(O)c(O)c2)c([N+](=O)[O-])c1 the results were TcdB inh -14, CCHF vOTU inh-1 42*, BH1578 lux ind 1 and CCHF vOTU inh-2 46*.
Screening C/C(=C\C(=O)c1ccccc1)Nc1ccc(O)cc1 returned VHR inh abs -6, 3CLpro inhibitor 7, CCHF vOTU inh-1 76*, BH1578 lux ind 0 and CCHF vOTU inh-2 -3.
For O=c1ccc2[n+]([O-])c3ccc(O)cc3oc-2c1 the results were VHR inh abs 45, 3CLpro inhibitor 1, TcdB inh -3, PriA SSB inh 0, CCHF vOTU inh-1 50*, BH1578 lux ind inactive and CCHF vOTU inh-2 27.
Screening CCOC(=O)CN1C(c2cc(OC)c(OC)c(OC)c2)=Nc2ccc(Br)cc2C1c1ccccc1 (stereo unspecified) returned PriA SSB inh -17.
Screening O=C(COC(=O)c1nc(Cl)ccc1Cl)NC1CCCCCC1 returned TcdB inh 2, PriA SSB inh -1, CCHF vOTU inh-1 -4 and BH1578 lux ind 1.
For CC(=O)N1CCc2c(sc(NC(=O)C3CC3)c2-c2nc3ccccc3s2)C1 the results were VHR inh abs 16, 3CLpro inhibitor -1, TcdB inh -1, PriA SSB inh -2, CCHF vOTU inh-1 50*, BH1578 lux ind 0 and CCHF vOTU inh-2 -20.
Screening COn1c(C)c(C(C)=O)c2c3nonc3ccc21 returned VHR inh abs 25, 3CLpro inhibitor 4, PriA SSB inh 0, CCHF vOTU inh-1 31*, BH1578 lux ind inactive and CCHF vOTU inh-2 -3.
Cc1ccc(SCCc2cc[n+](CC(=O)c3ccccc3)cc2)cc1 was read as VHR inh abs 6, 3CLpro inhibitor -7, TcdB inh 1, PriA SSB inh 17, CCHF vOTU inh-1 0 and BH1578 lux ind 0.
Screening O=C(Nc1ccc(-c2ccc3nnc(-c4ccncc4)n3n2)cc1)c1cccnc1Cl returned PriA SSB inh 18.
`Cc1ccc(S(=O)(=O)/N=C(/Nc2nc(C)cs2)c2ccccc2)cc1` gave TcdB inh 1, CCHF vOTU inh-1 38*, BH1578 lux ind inactive and CCHF vOTU inh-2 -9.
For O=C1NC(=O)c2cc(NC(=O)C3CCCN(S(=O)(=O)c4ccc(Cl)cc4)C3)ccc21 (stereo unspecified) the results were PriA SSB inh -8.
Screening CCOc1ccc(S(=O)(=O)Nc2cc(SCC(=O)O)c(O)c3ccccc23)cc1 returned VHR inh abs 4, 3CLpro inhibitor 7, TcdB inh 1, PriA SSB inh 27, CCHF vOTU inh-1 101*, BH1578 lux ind -2 and CCHF vOTU inh-2 77*.
Screening CN(CC(=O)NC1CCC(Oc2ncc(F)cn2)CC1)S(C)(=O)=O (stereo unspecified) returned PriA SSB inh 0.
`C/C(=N\NC(=O)c1ccccc1-n1cccc1)c1ccccn1` gave TcdB inh -3, CCHF vOTU inh-1 37*, BH1578 lux ind -1 and CCHF vOTU inh-2 -13.
CCc1cc[n+](C2=C([O-])c3ccccc3C(=O)/C2=N\S(=O)(=O)c2cccs2)cc1 was read as VHR inh abs -4, 3CLpro inhibitor 2, TcdB inh -1, CCHF vOTU inh-1 105*, BH1578 lux ind -2 and CCHF vOTU inh-2 103*.
CCOc1ccc2nc(Cl)c(C3CC(c4ccc(C)cc4)=NN3C(=O)c3cccs3)cc2c1 (stereo unspecified) was read as PriA SSB inh -6.
Cc1ccc(CNC(=O)c2cc(=O)c3ccccc3o2)cc1 was read as VHR inh abs 38, 3CLpro inhibitor 2, TcdB inh 2, PriA SSB inh -3, CCHF vOTU inh-1 -4 and BH1578 lux ind -3.
CC1Cc2ccccc2N1CC(=O)NC(=O)NC1CCCCC1 (stereo unspecified) was read as VHR inh abs 21, 3CLpro inhibitor 11, TcdB inh 1, PriA SSB inh 27, CCHF vOTU inh-1 31*, BH1578 lux ind 0 and CCHF vOTU inh-2 -13.
For Nn1cnnc1N/N=C/c1cc(Br)cc(Br)c1O the results were VHR inh abs 32, 3CLpro inhibitor -3, CCHF vOTU inh-1 104*, BH1578 lux ind 0 and CCHF vOTU inh-2 -13.
